# Measured values as given in the supplement of paper PMC11417369.
# ± gives the standard deviation of the averaged measurements. Over roughly 25,000 sequences, “ln(normalized median fluorescence intensity)” has its median near 10; the highest 2% begin near 12. For the sample, the highest values were picked, then their nearest neighbours and some sequences at random.
# Test system: PfAP2-G AP2 domain (GST-tagged)
# Assay: gcPBM binding intensity (ln(normalized median fluorescence intensity)); higher = stronger DNA binding
# Outline: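 Each value is the highest Masliner-normalised natural-log median intensity across replicate spots of either orientation of a probe. The probes were primer-extended double-stranded 36-bp intergenic genomic sequences on an Agilent 4 × 180k array, alongside negative controls, exposed for 1 h to GST-tagged P. falciparum DNA-binding domains expressed in E. coli. Bound protein was picked up with Alexa488 anti-GST antibody and scanned at 488 nm.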
row,Sequence,gcPBM binding intensity (ln)
1,TAAGAAATAAATAGTACACACATAGACACCCACCGA [CACACA_site1516],11.5 ± 0.93
2,ATTTTTTCTGTCTTAATTGGACCCACTGCAAATGGG [CACACA_negctrl_site1158],10.9 ± 0.54
3,TGCTCTAATTTATATACACACAAATATGTACACATA [CACACA_site7845],11.7 ± 1.2
4,TTGTGTACATATTAAGTGCATATATATATATATATA,11.7 ± 1.2
5,ACAATAAAGAAGTGTACACATATATCAATAAAAAAA [CACACA_site5228],11.6 ± 0.95
6,ATACATAAATTTTGTACACACAAAAAAAAAAAAGCT [CACACA_site1351],11.2 ± 0.87
7,TATACAAAATATTTTACACACACATATATATACATA [CACACA_site2616],10.01 ± 0.057
8,TATATTTATAACAACACACACAGATCATAAAACTGC [CACACA_site7086],10.2 ± 0.12
9,TACGTTTTAAAACACACACACAAAAAAAAAAAAAAA [CACACA_site3876],9.97 ± 0.64
10,TTTTGATCATCCAAAATATCTTCATCTGAACTACTA [CACACA_negctrl_site939],9.84 ± 0.042
11,ATATTAATATACATATGTACATATATATATATATAT [XGTACX_site7425],11.2 ± 0.62
12,TTAAAATTATAATACGTACACACCTTATCTTTTTGG [CACACA_site278],11.5 ± 0.86
13,AAAATAACGAGTCAAACACACATATATATATATATA [CACACA_site2039],10.1 ± 0.25
14,TTATTCATTTCGAAAAGTACAAATTCTGTTTATTAT [XGTACX_site6892],11.1 ± 0.71
15,AATTAAAATAGTAATACACACTTCATAGGAAATGAT [CACACA_site5045],9.83 ± 0.014
16,TATTTTTTTAAAATAGGTACACAATCAAACATTTAT [XGTACX_site8785],11.4 ± 0.97
17,TTATTTTTTAGTAGTACACACTTTTTGTACCTTTTA [CACACA_site4503],11.8 ± 1.1
18,GAATGGACGTTAGGGGGTACGTATAAAATTTATCAA [XGTACX_site683],11.7 ± 0.81
19,TGTGTTAATATATGAAGTACACAATACACACTAATT [XGTACX_site5469],11.4 ± 0.73
20,TATTTTTAAAATATAAGTAAAAAAATAATATAAACT [TGCATGCA_negctrl_site283],10.1 ± 0.11
21,TTTTTTTTTTTTTTGTGTACATATAATGCACATTAT [XGTACX_site6505],11.4 ± 1
22,AAAAATGTGCACACGCGTACACACAAAAAAAGAAAA [XGTACX_site4097],11.5 ± 0.79
23,AAAATTAAAATACGTACACACCTTATCTTTTTGGCT [CACACA_site4311],11.7 ± 1.1
24,TAAATTATTTATAAAGCACACAAGAAAAAATAAAAT [CACACA_site2132],10.2 ± 0.092

row,Sequence,gcPBM binding intensity (ln)
1,ATATATATATATATATGTACTTATATATAATATAGA [XGTACX_site3488],11.2 ± 0.79
2,AATGTACAAATACGTACACACATATTTATATTTATA [CACACA_site6833],11.6 ± 0.99
3,TTTTTTTTATTAGTGTGTACGCATTTATTTATACAT [XGTACX_site1599],11.7 ± 0.88
4,AAATTACTGTAAAAAAGTACAGAAGTTCTTATTTTT [XGTACX_site7416],11.5 ± 0.93
5,AAAAGAAATATTTATACACACACACTAACATATATA [CACACA_site8580],10.09 ± 0.035
6,AATATATAAACACGTACACACACATATATGTATATA [CACACA_site9168],11.6 ± 1
7,TTAATATATTATATTTGTACATATATATATATACAA [XGTACX_site4798],10.9 ± 0.62
8,ATTAAATCATATGAATGTACGGATATATATATTTCC [XGTACX_site8650],10.7 ± 0.48
9,TTTATATGTATGAAGTGTACACATATATTGTATTTT [XGTACX_site5731],11.6 ± 0.82
10,ATGTTGTGTATATATACACACATACATATATATATA [CACACA_site8461],10.4 ± 0.43
11,TTAGCTACACGCTAATGTACACAAATACAAAGAAAA [XGTACX_site3993],11.4 ± 0.71
12,TTCTATATATATATAGACAAACGATAAAATAAAAAA [GTGCAC_negctrl_site142],10.1 ± 0.23
13,TGTAGTTTTTATTTATGTACGCATAACATAATTTAA [XGTACX_site104],11.6 ± 0.7
14,ATACACATATGTTAATGTACACATATATAATATTTA [XGTACX_site163],11.3 ± 0.78
15,ATATTGTGTTATAAATGTACACAATTTCCTTTCATA [XGTACX_site7481],11.3 ± 0.79
16,TTGGATGATTAAGGGGGACACACGTTTATATATTTA [CACACA_site338],11.4 ± 0.79
17,TTTTAAAGAAAAAAATGTACAAAATTTTTATTTTAA [XGTACX_site1496],10.6 ± 0.35
18,ATGAATATAAAATATACACACTTATATATCGAATGA [CACACA_site6240],9.79 ± 0.13
19,ATATATGTATATATGTACATGAATATATAAAGAAAA [CACACA_negctrl_site315],11.1 ± 0.67
20,ACATAAATAATAAAAACACACATATGTACATATATA [CACACA_site1913],11.3 ± 0.79
21,TACACAAACAGACACACACACACACGCGCACAAAAA [CACACA_site7192],10.6 ± 0.38
22,ATAAATAAGATACGTACACACATATACAAAATATAC [CACACA_site3661],11.5 ± 0.95
23,AAAAAAAAAAAAAAAGTACACACTTTTGCGTACATG [CACACA_site3097],12.3 ± 1.4
